Here are results for 40 molecules from ChEMBL document CHEMBL3433997, “St. Jude Leishmania screening dataset” (2016).

Assay type in all cases: functional
Test [1] addresses Solute carrier family 2, facilitated glucose transporter member 1 (Homo sapiens) (UniProt P11166). Briefly: ST_JUDE_LEISH: Cytotoxicity at 2uM final concentration against transgenic Leishmania Mexicana promastigotes LmGLUT1 that are glucose transport deficient and complemented with the human glucose transporter GLUT1. Activity is measured by DNA content using SYBR green in vitro.

For test [2], the target named is Hexose transporter 1 (Plasmodium falciparum) (UniProt O97467). In words: ST_JUDE_LEISH: Cytotoxicity at 2uM final concentration against transgenic Leishmania Mexicana promastigotes LmPfHT that are glucose transport deficient and complemented with the Plasmodium falciparum hexose transporter. Activity is measured by DNA content using SYBR green in vitro.
Test [3] deals with Glucose transporter (Leishmania mexicana) (UniProt O61059). In words: ST_JUDE_LEISH: Cytotoxicity at 2uM final concentration against transgenic Leishmania Mexicana promastigotes LmGT2 that are glucose transport deficient and complemented with the L. Mexicana glucose transporter 2. Activity is measured by DNA content using SYBR green in vitro.

Sequence of Solute carrier family 2, facilitated glucose transporter member 1 (Homo sapiens) (P11166 whole entry): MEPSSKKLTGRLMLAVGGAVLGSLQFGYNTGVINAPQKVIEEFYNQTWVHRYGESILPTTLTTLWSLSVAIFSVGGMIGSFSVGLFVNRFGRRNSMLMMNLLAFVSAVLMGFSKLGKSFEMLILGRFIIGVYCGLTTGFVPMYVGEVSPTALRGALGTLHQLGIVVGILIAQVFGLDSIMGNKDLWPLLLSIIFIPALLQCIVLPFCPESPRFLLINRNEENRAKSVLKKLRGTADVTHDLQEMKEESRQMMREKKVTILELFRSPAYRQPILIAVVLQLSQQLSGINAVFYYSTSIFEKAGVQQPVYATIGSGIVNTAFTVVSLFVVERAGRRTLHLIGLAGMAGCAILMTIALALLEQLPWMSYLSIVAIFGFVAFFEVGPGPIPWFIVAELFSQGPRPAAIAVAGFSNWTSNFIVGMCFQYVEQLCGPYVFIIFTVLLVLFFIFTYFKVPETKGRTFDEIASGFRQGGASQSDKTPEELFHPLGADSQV

With `CCOC(=O)c1cccc(NC(=N)Nc2nc(C)cc(NCCc3ccccc3)n2)c1`, the results for the inhibition in test [1], in test [2] and in test [3] were 7.04%, 7.16% and 5.39%, respectively.

For the molecule `CNC(=O)c1nc(-c2ccccc2)[nH]c1NC(C)=O`, the inhibition in test [1] worked out at 2.72%; in test [2], 3.44%; in test [3] it was 2.17%.

On to `O=C(N[C@H]1CCN(CCc2ccc(O[C@H]3CCNC3)c(F)c2)C1)c1ccc(Cl)c(Cl)c1`, for which the inhibition in test [1] stood at 8.17%; in test [2] it was 9.6%; in test [3], 9.34%.

With `CN(C)c1nc(NN=Cc2cc(Cl)ccc2O)nc(Nc2ccc(F)cc2)n1`, the inhibition came out at 13% in test [1], 11% in test [2] and 10.9% in test [3].

`OC(c1cccc2ccccc12)C1CN(CCc2ccccc2)CCC1(O)c1ccccc1` (stereo not given): the inhibition in test [1] was found to be 9.92%; in test [2] it was 11.8%; in test [3] it was 3.51%.

For the molecule `c1cc(-c2cc3ccc(C4=NCCN4)cc3[nH]2)ccc1C1=NCCN1`, the figures for the inhibition in test [1], in test [2] and in test [3] were 1.68%, 2.57% and 0.39%, respectively.

With `COc1cc(N)cc2sc(N)nc12`, the values for the inhibition in test [1], in test [2] and in test [3] were -1.04%, 0.54% and 0.08%, respectively.

As to `Cc1cnc(CN(Cc2ccc(-c3ccc(CNCCc4ccc(S(C)(=O)=O)cc4)cn3)cc2)C(=O)c2ccc([N+](=O)[O-])c(C)c2)cn1`, the inhibition was 1.89% in test [1], 3.15% in test [2] and 1.98% in test [3].

Consider `Cc1cc(NC(=O)Nc2cccc(C#N)c2)c2ccccc2n1`, for which the inhibition in test [1] was found to be 4.37%; in test [2] it was 4.11%; in test [3] it was 3.04%.

For the molecule `CC[C@H](NC(=O)c1c(CN2CCC(N3CCCCC3)CC2)c(-c2ccccc2)nc2c(Cl)c(O)ccc12)c1ccccc1`, the inhibition in test [1] worked out at 7.43%; in test [2], 6.81%; in test [3], 6.04%.

Consider `Clc1cc(Nc2ncnc3sc(C#Cc4ncc[nH]4)cc23)ccc1OCc1ccccn1`, for which the inhibition in test [1] was -0.91%; in test [2], 5.1%; in test [3], -0.27%.

Consider `Cc1onc(-c2c(Cl)cccc2Cl)c1C(=O)NC1=NC(C)(C)ON1c1ccccc1`, for which the figures for the inhibition in test [1], in test [2] and in test [3] were 5.88%, 5.44% and 4.86%, respectively.

Consider `CCCCC(=O)Nc1nonc1-c1ccc(OCC)c(OCC)c1`, for which the inhibition in test [1] was -0.29%; in test [2] it was -0.24%; in test [3], -4.47%.

As to `COc1ccc(OC)c2c1CCN(CCN1CCC(C(=O)Nc3ccc(C(=O)Nc4ccc(Cl)cc4)cc3)CC1)C2`, the inhibition in test [1] was found to be 1.55%; in test [2] it was 0.47%; in test [3] it was 0.22%.

Take `COc1ccc(CN2CCCN(Cc3ccc(C(=O)Nc4ccc(Cl)cc4)cc3)CC2)cc1`: the inhibition was found to be 4.35% in test [1], 5.51% in test [2] and 6.65% in test [3].

`CC(C)CNC(=O)c1ccnc(-c2ccc(CNC3Cc4ccccc4C3)cc2)c1`: the values for the inhibition in test [1], in test [2] and in test [3] were -0.85%, -0.27% and -1.63%, respectively.

For `O=C(Nc1cc(C(F)(F)F)cc(C(F)(F)F)c1)NC(CCCN1CCC2(CC1)OCc1ccccc12)c1ccc(Cl)c(Cl)c1` (stereo not given), the inhibition in test [1] is 3%; in test [2], 5.93%; in test [3], -0.66%.

Take `Cc1nc(-c2cccc3c(NC(=O)Nc4ccc5nccc(N6CCN(C)CC6)c5c4)cccc23)no1`: the inhibition in test [1] amounted to 4.28%; in test [2], 4.25%; in test [3], 6.65%.

`Oc1cc2c(cc1CN1CCN(Cc3ccc(Cl)s3)CC1)CCC2`: the inhibition in test [1] was determined as 2.02%; in test [2], 4.66%; in test [3], 1.82%.

Turning to `CN(C)Cc1c(O)ccc2[nH]c(-c3ccc(OC(F)(F)F)cc3)nc12`, the inhibition came to 3.92% in test [1], 3.22% in test [2] and 2.9% in test [3].

On to `CC(C)(C)Nc1cc(C2CC2)nc(-c2ccccn2)n1`, for which the inhibition in test [1] was found to be 2.01%; in test [2], 4.26%; in test [3], 3.05%.

Consider `Cc1nn(C)cc1C(C)Nc1nncc(-c2ccc(C(F)(F)F)cc2)n1` (stereo not given), for which the values for the inhibition in test [1], in test [2] and in test [3] were 2.34%, 2.27% and 3.38%, respectively.

For the molecule `COc1ccc2nccc(N3CCC(SCCNS(=O)(=O)c4ccc5c(c4)OCCO5)C3)c2n1` (stereo not given), the inhibition in test [1] is 5.04%; in test [2], 3.57%; in test [3], -0.04%.

With `COc1cc(NC(=O)c2nn(CCCN3CCC(N4CCCC4)CC3)cc2-c2ccc(Cl)c(Cl)c2)cc(OC)c1OC`, the figures for the inhibition in test [1], in test [2] and in test [3] were 1.76%, 2.09% and 1.96%, respectively.

For `CN1CCN(c2ccnc3ccc(NC(=O)Cc4ccc(OCc5ccccc5)cc4)cc23)CC1`, the inhibition is 7.43% in test [1], 7.76% in test [2] and 8.79% in test [3].

For `Cc1ccc(CNC(=O)[C@H](Cc2ccccc2)Nc2cc(C)nc(NCCc3ccc(F)cc3)n2)cc1`, the inhibition worked out at 5.47% in test [1], 4.28% in test [2] and 10.6% in test [3].

Turning to `Cc1cc(NCCCCCCNc2cc(C)nc3c(C)cccc23)c2cccc(C)c2n1`, the inhibition in test [1] amounted to 3.76%; in test [2], 7.91%; in test [3], 0.85%.

`O=C(NCCCc1ccccc1)c1ccc(O)c(-c2cc(Cl)cc(Cl)c2)c1`: the inhibition was determined as 4.73% in test [1], 4.32% in test [2] and 3.61% in test [3].

In the case of `O=C(Nc1cccc(C(F)(F)F)c1)c1cccc(S(=O)(=O)NCC2CCCN(Cc3ccccc3)C2)c1` (stereo not given), the inhibition in test [1] is 1.71%; in test [2] it was 1.75%; in test [3] it was 1.71%.

In the case of `OC1CCCN(Cc2ccc(-c3ccc(-c4nc5cc(F)ccc5[nH]4)cc3)cc2)C1` (stereo not given), the inhibition was 9.06% in test [1], 8.43% in test [2] and 6.49% in test [3].

With `COc1ccc(-c2cnc(N)c(-c3nc4cc(Br)ccc4[nH]3)c2)cc1`, the inhibition in test [1] amounted to 9.38%; in test [2], 11.3%; in test [3] it was 6.12%.

Regarding `Cc1ccc(Nc2nc(C)cc(NC3CCCC3)n2)cc1`, the inhibition in test [1] was found to be 29.3%; in test [2], 19.7%; in test [3], 10.8%.

`N=C(NCCc1ccc(Cl)c(Cl)c1)c1ccc2ccccc2c1`: the results for the inhibition in test [1], in test [2] and in test [3] were 3.61%, -1.48% and -2.5%, respectively.

As for `O=C(Nc1cccc(CN2CCN(C(=O)c3cccc(Cl)c3)CC2)c1)c1cccs1`, the inhibition in test [1] was 5.62%; in test [2], 4.14%; in test [3], 2.57%.

As to `CC1(C)NC(N)=NC(=N)N1OCCCOc1ccc(N)cc1`, the inhibition in test [1] is -1.98%; in test [2], -0.16%; in test [3] it was -1.26%.

For `CCOc1c(CNCCCCCCNCc2ccc3ccccc3c2OCC)ccc2ccccc12`, the inhibition turned out to be 3.4% in test [1], 4.82% in test [2] and 1.99% in test [3].

For `N#Cc1ccc2c(c1)CCN(CCC1CCC(NC(=O)/C=C/c3cnc4ccccc4c3)CC1)CC2` (stereo not given), the inhibition was determined as 8.52% in test [1], 4.53% in test [2] and 3.67% in test [3].

As for `CN(C)c1cc(NN=Cc2cc(Cl)ccc2O)nc(N(C)C)n1`, the inhibition in test [1] amounted to 4.76%; in test [2], 4.94%; in test [3], 2.54%.

Take `COc1cc2cc(Cc3cnc(N)nc3N)ccc2c(OC)c1OC`: the inhibition was 0.96% in test [1], -0.27% in test [2] and 1.56% in test [3].

On to `Cn1c(-c2ccccc2)cc2c3c(=O)cc(C(F)(F)F)[nH]c3ccc21`, for which the inhibition in test [1] was determined as 13.8%; in test [2], 13.1%; in test [3] it was 14.1%.

Broadly, the inhibition is the change of the read-out against control, counted positive when it falls.
